tested on: FLX1 + dox-induced PRKAR1A G325D; assay: difference in log2 fold change of viability vs plate median (dox-induced PRKAR1A G325D minus uninduced); higher = compound less effective when PKA is inhibited; conditions: concentration: not stated (2 or 5 uM); 5 days
Method: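 For each plate a log2 fold change vs the plate median was derived, and the values without dox were subtracted from those with dox, averaged over three biological replicates.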

Structure (SMILES)	difference in log2 fold change of viability
N#CC(=C(/N)Sc1ccccc1N)/C(C#N)=C(\N)Sc1ccccc1N	0.518
O=C(Nc1cc(C(F)(F)F)cc(C(F)(F)F)c1)c1cc(Cl)ccc1O	-0.138
O=C(c1ccc(Nc2nccc(-c3cc4ccccc4s3)n2)cc1)N1CCC(N2CCCC2)CC1 [IKK-16 (IKK Inhibitor VII)]	0.096
Cn1cc(/C=C2\C(=O)Nc3cccnc32)c2ccccc21	0.00477
Nc1nc(N)c2nc(-c3cccc(O)c3)c(-c3cccc(O)c3)nc2n1	0.117
CC(C)(O)CC(=O)NCCn1ccc2ncnc(Nc3ccc(Oc4cccc(C(F)(F)F)c4)c(Cl)c3)c21	-0.173
COc1ccc(-c2ccc3ncc4c(c3c2)n(-c2ccc(N3CCNCC3)c(C(F)(F)F)c2)c(=O)n4C)cn1	0.174
CCOc1cc2ncc(C#N)c(Nc3ccc(F)c(Cl)c3)c2cc1NC(=O)/C=C/CN(C)C [Pelitinib (EKB-569)]	0.0327
NC(=O)Nc1sc(-c2ccc(F)cc2)cc1C(N)=O	-0.89
Cc1cc(Nc2nc(N[C@@H](C)c3ncc(F)cn3)ncc2Cl)[nH]n1	-1.58
CN(C)Cc1cccc(N=C(c2ccccc2)c2c(O)[nH]c3cc(C(=O)N(C)C)ccc23)c1	0.0526
COc1cc(N2CCC(N)CC2)ccc1Nc1ncc(Cl)c(-c2c[nH]c3ccccc23)n1	0.0117
N#CC1(c2ccc(NC(=O)c3cccnc3NCc3ccncc3)cc2)CCCC1 [Apatinib]	0.497
Cc1cc(Nc2ncc(Cl)c(Nc3ccccc3S(=O)(=O)C(C)C)n2)c(OC(C)C)cc1C1CCNCC1 [Ceritinib (LDK378)]	0.032
CCc1cc(Nc2nccc(-c3c(-c4ccc(OC)c(C(=O)Nc5c(F)cccc5F)c4)nc4ccccn34)n2)c(OC)cc1N1CCC(N2CCN(S(C)(=O)=O)CC2)CC1	0.164
CCN1CCN(Cc2ccc(-c3cc4c(N[C@H](C)c5ccccc5)ncnc4[nH]3)cc2)CC1	-0.338
COc1ccc(COc2cc3oc(=O)c4cc(C(C)O)ccc4c3cc2OC)cc1 (stereo not given) [Palomid 529 (P529)]	-0.0394
Cc1ccc(S(=O)(=O)/C=C/C#N)cc1	-0.118
CC(C)(C)c1nc(-c2cccc(NS(=O)(=O)c3c(F)cccc3F)c2F)c(-c2ccnc(N)n2)s1	0.264
Cn1cnc2c(F)c(Nc3ccc(Br)cc3Cl)c(C(=O)NOCCO)cc21 [Selumetinib (AZD6244)]	-1.05
COc1ccc(CNC(=O)Nc2ncc([N+](=O)[O-])s2)cc1	0.288
CNC(=O)c1cc(Oc2ccc(NC(=O)Nc3ccc(Cl)c(C(F)(F)F)c3)cc2)ccn1 [Sorafenib]	0.0478
CC(C)CC(=O)Nc1n[nH]c2c1CN(C(=O)C1CCN(C)CC1)C2(C)C	0.243
COc1cc2c(Oc3ccc(NC(=O)C4(C(=O)Nc5ccc(F)cc5)CC4)cc3F)ccnc2cc1OCCCN1CCOCC1	-0.0914
O=C(NOCC1CC1)c1ccc(F)c(F)c1Nc1ccc(I)cc1Cl	0.453
